In PubChem BioAssay AID1159580 (chemical genetic matrix, 2015):
The whole screen tested about 5,500 compounds, of which about 2,000 (36%) were called active. Not shown: some 18% with an inconclusive outcome. Cut-off read from the data, not from the text of the source: active = normalized growth mostly below about 0.91 (no sharp cut-off); inconclusive = no clear call, values can overlap the other calls; inactive = mostly above about 0.92. Some of the results follow.

Assay: chemical genetic growth profiling, strain panel (AID 1159580);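 note: tested at 20 µM; growth read once vehicle control cultures reached saturation at 30 °C; 1 = growth at the plate median or of vehicle wells; lower values mean less growth of the strain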
Details: growth OD

Measured: normalized growth

C1CCN2C[C@@H]3C[C@H](CN4CCCC[C@@H]34)[C@H]2C1
inactive: S. cerevisiae deletion strains, locus YJR066W, strain TOR1, active compounds read low 0.988 | S. cerevisiae deletion strains, locus YJR075W, strain HOC1, active compounds read low 1.01 | S. cerevisiae deletion strains, locus YKL009W, strain mrt4, active compounds read low 0.994 | S. cerevisiae deletion strains, locus YKL068W, active compounds read low 0.999 | S. cerevisiae deletion strains, locus YKL085W, strain MDH1 (second series), active compounds read low 1.02 | S. cerevisiae deletion strains, locus YKL085W, strain MDH1, active compounds read low 1.02 | S. cerevisiae deletion strains, locus YKL160W, strain elf1, active compounds read low 0.987 | S. cerevisiae deletion strains, locus YKL190W, strain CNB1, active compounds read low 1.02 | S. cerevisiae deletion strains, locus YKR001C, strain vps1, active compounds read low 0.996 | S. cerevisiae deletion strains, locus YKR026C, strain gcn3, active compounds read low 1.01 | S. cerevisiae deletion strains, locus YKR091W, strain srl3, active compounds read low 1 | S. cerevisiae deletion strains, locus YLL001W, strain dnm1, active compounds read low 0.999 | S. cerevisiae deletion strains, locus YLL026W, active compounds read low 1.01 | S. cerevisiae deletion strains, locus YLL041C, strain sdh2, active compounds read low 0.999 | S. cerevisiae deletion strains, locus YLR027C, strain aat2, active compounds read low 0.992 | S. cerevisiae deletion strains, locus YLR039C, strain RIC1, active compounds read low 1.06 | S. cerevisiae deletion strains, locus YLR058C, strain SHM2, active compounds read low 1.01 | S. cerevisiae deletion strains, locus YLR102C, strain apc9, active compounds read low 0.993 | S. cerevisiae deletion strains, locus YLR113W, strain HOG1, active compounds read low 1.01 | S. cerevisiae deletion strains, locus YLR221C, strain rsa3, active compounds read low 1.03 | S. cerevisiae deletion strains, locus YLR258W, strain gsy2, active compounds read low 1.01 | S. cerevisiae deletion strains, locus YLR262C, strain YPT6 (second series), active compounds read low 1.04 | S. cerevisiae deletion strains, locus YLR262C, strain YPT6, active compounds read low 1.1 | S. cerevisiae deletion strains, locus YLR268W, strain sec22, active compounds read low 0.996 | S. cerevisiae deletion strains, locus YLR320W, strain mms22, active compounds read low 1.04 | S. cerevisiae deletion strains, locus YLR330W, strain CHS5, active compounds read low 1.02 | S. cerevisiae deletion strains, locus YLR342W, strain FKS1 (second series), active compounds read low 0.996 | S. cerevisiae deletion strains, locus YLR342W, strain FKS1, active compounds read low 1 | S. cerevisiae deletion strains, locus YLR357W, strain rsc2, active compounds read low 1.02 | S. cerevisiae deletion strains, locus YLR370C, strain arc18, active compounds read low 1.01 | S. cerevisiae deletion strains, locus YLR371W, strain rom2, active compounds read low 0.999 | S. cerevisiae deletion strains, locus YLR384C, strain iki3, active compounds read low 1.01 | S. cerevisiae deletion strains, locus YLR418C, strain cdc73, active compounds read low 0.98 | S. cerevisiae deletion strains, locus YML016C, strain PPZ1, active compounds read low 0.997 | S. cerevisiae deletion strains, locus YML032C, strain rad52, active compounds read low 0.994 | S. cerevisiae deletion strains, locus YML120C, strain ndi1, active compounds read low 1.01 | S. cerevisiae deletion strains, locus YML124C, strain tub3, active compounds read low 1.01 | S. cerevisiae deletion strains, locus YMR058W, strain fet3, active compounds read low 1.01 | S. cerevisiae deletion strains, locus YMR078C, strain ctf18, active compounds read low 1 | S. cerevisiae deletion strains, locus YMR125W, strain sto1, active compounds read low 0.995 | S. cerevisiae deletion strains, locus YMR129W, active compounds read low 1.03 | S. cerevisiae deletion strains, locus YMR205C, strain PFK2, active compounds read low 0.997 | S. cerevisiae deletion strains, locus YMR223W, strain ubp8, active compounds read low 1.01 | S. cerevisiae deletion strains, locus YMR231W, strain pep5, active compounds read low 1.01 | S. cerevisiae deletion strains, locus YMR307W, strain GAS1, active compounds read low 1.02 | S. cerevisiae deletion strains, locus YNL067W, strain RPL9B, active compounds read low 1.01 | S. cerevisiae deletion strains, locus YNL071W, strain lat1, active compounds read low 1.01 | S. cerevisiae deletion strains, locus YNL153C, strain GIM3, active compounds read low 1.01 | S. cerevisiae deletion strains, locus YNL183C, strain NPR1, active compounds read low 0.98 | S. cerevisiae deletion strains, locus YNL209W, strain ssb2, active compounds read low 1.01 | S. cerevisiae deletion strains, locus YNL233W, strain BNI4, active compounds read low 1.01 | S. cerevisiae deletion strains, locus YNL248C, strain rpa49, active compounds read low 1.03 | S. cerevisiae deletion strains, locus YNL250W, strain rad50, active compounds read low 1.02 | S. cerevisiae deletion strains, locus YNL271C, strain bni1, active compounds read low 1.01 | S. cerevisiae deletion strains, locus YNL298W, strain CLA4, active compounds read low 0.994 | S. cerevisiae deletion strains, locus YNL307C, strain MCK1, active compounds read low 1.01 | S. cerevisiae deletion strains, locus YNL322C, strain KRE1 (second series), active compounds read low 1.01 | S. cerevisiae deletion strains, locus YNR049C, strain mso1, active compounds read low 1.01 | S. cerevisiae deletion strains, locus YNR052C, strain pop2, active compounds read low 1.02 | S. cerevisiae deletion strains, locus YOL006C, strain TOP1, active compounds read low 1.08 | S. cerevisiae deletion strains, locus YOL012C, strain htz1 1.61 | S. cerevisiae deletion strains, locus YOL147C, strain pex11, active compounds read low 1 | S. cerevisiae deletion strains, locus YOR001W, strain rrp6, active compounds read low 1.02 | S. cerevisiae deletion strains, locus YOR061W, strain CKA2, active compounds read low 1.01 | S. cerevisiae deletion strains, locus YOR069W, strain VPS5, active compounds read low 1 | S. cerevisiae deletion strains, locus YOR070C, strain gyp1, active compounds read low 1.02 | S. cerevisiae deletion strains, locus YOR080W, strain dia2, active compounds read low 0.999 | S. cerevisiae deletion strains, locus YOR083W, strain WHI5, active compounds read low 0.979 | S. cerevisiae deletion strains, locus YOR106W, strain vam3, active compounds read low 1 | S. cerevisiae deletion strains, locus YOR136W, strain idh2, active compounds read low 0.998 | S. cerevisiae deletion strains, locus YOR144C, strain elg1, active compounds read low 0.989 | S. cerevisiae deletion strains, locus YOR184W, strain ser1, active compounds read low 0.995 | S. cerevisiae deletion strains, locus YOR231W, strain MKK1, active compounds read low 1.03 | S. cerevisiae deletion strains, locus YOR265W, strain rbl2, active compounds read low 1 | S. cerevisiae deletion strains, locus YOR270C, strain vph1, active compounds read low 1.05 | S. cerevisiae deletion strains, locus YOR290C, strain snf2, active compounds read low 0.979 | S. cerevisiae deletion strains, locus YOR316C, strain cot1, active compounds read low 1 | S. cerevisiae deletion strains, locus YPL051W, strain arl3, active compounds read low 0.999 | S. cerevisiae deletion strains, locus YPL055C, strain LGE1, active compounds read low 1.02 | S. cerevisiae deletion strains, locus YPL078C, strain atp4, active compounds read low 0.978 | S. cerevisiae deletion strains, locus YPL106C, strain sse1, active compounds read low 1.01 | S. cerevisiae deletion strains, locus YPL240C, strain hsp82, active compounds read low 0.999 | S. cerevisiae deletion strains, locus YPL241C, strain CIN2, active compounds read low 1 | S. cerevisiae deletion strains, locus YPL256C, strain CLN2, active compounds read low 1.06 | S. cerevisiae deletion strains, locus YPR119W, strain clb2, active compounds read low 0.999 | S. cerevisiae deletion strains, locus YPR141C, strain kar3, active compounds read low 1 | S. cerevisiae deletion strains, locus YPR163C, strain tif3, active compounds read low 1 | S. cerevisiae deletion strains, locus YPR167C, strain met16, active compounds read low 1.02 | S. cerevisiae deletion strains, strain wtn01, active compounds read low 1.01 | S. cerevisiae strains, strain wild type, active compounds read low 1.02
